Common to all, as to experiment: log2 ratio of Biotin-Ahx-Ub-VS probe labelling (fragment/DMSO); higher = less target engagement (more negative = stronger competition), active = hit call of the paper (q ≤ 0.05, log2 ratio ≤ -1)
What all share (details): compound concentration: 200 uM; treatment time: 3 h

The target in one experiment is USP16 (UniProt Q9Y5T5). In short, it runs like this: (§1)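 Using Biotin-Ahx-Ub-VS at 0.5 µM final for 1 h, DUBs were labelled in HEK293T lysate (495 µg per sample) that had first been treated in triplicate with fragment at 200 µM or vehicle for 3 h. NeutrAvidin enrichment, LysC and trypsin digestion and diaPASEF LC-MS/MS followed. Spectronaut label-free quantities were global-median-normalised. Values are average log2 fragment/vehicle ratios by unpaired t-test, using proteins with ≥2 unique peptides.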

For another experiment, the target named is T1, USP19 (UniProt O94966).
T1 sequence (whole entry): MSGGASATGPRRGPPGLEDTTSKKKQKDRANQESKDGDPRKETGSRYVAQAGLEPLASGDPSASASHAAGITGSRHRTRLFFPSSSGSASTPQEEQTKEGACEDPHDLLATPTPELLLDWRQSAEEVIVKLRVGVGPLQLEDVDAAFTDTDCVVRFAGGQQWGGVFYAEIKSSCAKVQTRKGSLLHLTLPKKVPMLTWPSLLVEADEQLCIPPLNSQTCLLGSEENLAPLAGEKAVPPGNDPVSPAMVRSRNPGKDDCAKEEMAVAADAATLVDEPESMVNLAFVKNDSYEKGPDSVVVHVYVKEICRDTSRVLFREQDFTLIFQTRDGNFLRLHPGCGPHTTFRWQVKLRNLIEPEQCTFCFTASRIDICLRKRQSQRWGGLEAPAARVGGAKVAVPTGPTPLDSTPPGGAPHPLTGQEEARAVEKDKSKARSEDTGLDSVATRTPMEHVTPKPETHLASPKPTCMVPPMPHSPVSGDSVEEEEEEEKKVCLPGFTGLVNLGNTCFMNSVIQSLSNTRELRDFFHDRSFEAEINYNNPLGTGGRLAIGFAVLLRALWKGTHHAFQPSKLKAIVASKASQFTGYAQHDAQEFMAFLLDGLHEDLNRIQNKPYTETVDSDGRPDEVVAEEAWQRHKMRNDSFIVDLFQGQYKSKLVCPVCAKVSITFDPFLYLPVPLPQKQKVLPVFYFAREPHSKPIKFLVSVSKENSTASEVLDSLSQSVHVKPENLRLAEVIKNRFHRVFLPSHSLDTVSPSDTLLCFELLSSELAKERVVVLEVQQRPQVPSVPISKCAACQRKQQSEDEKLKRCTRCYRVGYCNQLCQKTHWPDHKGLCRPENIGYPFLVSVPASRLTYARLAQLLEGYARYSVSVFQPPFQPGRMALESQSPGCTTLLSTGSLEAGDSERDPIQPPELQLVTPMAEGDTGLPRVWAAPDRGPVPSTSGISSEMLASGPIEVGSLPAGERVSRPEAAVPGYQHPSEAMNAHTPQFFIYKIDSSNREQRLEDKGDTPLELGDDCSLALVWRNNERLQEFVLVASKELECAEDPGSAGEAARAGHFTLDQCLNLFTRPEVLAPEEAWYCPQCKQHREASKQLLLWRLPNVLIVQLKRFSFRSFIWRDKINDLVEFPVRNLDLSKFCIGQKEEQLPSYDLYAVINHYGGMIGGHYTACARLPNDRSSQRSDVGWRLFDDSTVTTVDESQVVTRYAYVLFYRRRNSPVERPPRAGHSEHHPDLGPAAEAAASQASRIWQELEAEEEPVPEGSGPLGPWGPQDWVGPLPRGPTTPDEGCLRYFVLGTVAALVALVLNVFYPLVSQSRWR
The method, boiled down:
as §1

A further experiment has as its target USP24 (UniProt Q9UPU5). The method, boiled down:
as §1

A further experiment deals with T2, USP25 (UniProt Q9UHP3).
T2 sequence (whole entry): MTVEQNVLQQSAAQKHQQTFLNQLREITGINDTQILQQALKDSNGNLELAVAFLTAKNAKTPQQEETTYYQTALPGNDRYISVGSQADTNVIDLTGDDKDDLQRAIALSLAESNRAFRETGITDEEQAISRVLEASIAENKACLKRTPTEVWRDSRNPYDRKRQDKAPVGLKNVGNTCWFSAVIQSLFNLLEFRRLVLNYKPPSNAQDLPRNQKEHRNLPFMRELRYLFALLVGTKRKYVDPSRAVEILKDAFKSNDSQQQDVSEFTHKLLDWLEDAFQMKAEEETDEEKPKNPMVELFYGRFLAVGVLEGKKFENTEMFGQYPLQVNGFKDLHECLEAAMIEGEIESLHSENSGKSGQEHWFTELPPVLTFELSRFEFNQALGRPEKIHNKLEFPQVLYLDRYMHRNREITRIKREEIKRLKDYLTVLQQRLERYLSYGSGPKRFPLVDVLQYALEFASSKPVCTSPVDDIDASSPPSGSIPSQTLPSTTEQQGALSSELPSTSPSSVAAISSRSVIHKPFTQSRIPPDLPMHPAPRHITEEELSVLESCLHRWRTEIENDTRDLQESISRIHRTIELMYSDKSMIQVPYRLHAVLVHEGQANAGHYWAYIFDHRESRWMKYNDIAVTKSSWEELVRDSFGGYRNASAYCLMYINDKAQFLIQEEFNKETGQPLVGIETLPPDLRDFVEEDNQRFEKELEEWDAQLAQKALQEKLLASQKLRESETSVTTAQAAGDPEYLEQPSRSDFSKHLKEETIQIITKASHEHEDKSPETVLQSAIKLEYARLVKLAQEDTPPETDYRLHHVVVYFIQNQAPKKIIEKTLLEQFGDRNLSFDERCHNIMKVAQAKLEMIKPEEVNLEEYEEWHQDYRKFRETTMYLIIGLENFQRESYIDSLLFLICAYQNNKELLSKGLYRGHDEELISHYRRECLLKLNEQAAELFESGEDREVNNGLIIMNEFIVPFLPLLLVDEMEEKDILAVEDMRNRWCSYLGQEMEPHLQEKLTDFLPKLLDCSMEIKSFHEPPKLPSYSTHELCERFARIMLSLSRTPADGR
The method, boiled down:
as §1

The target in another experiment is T3, USP28 (UniProt Q96RU2).
T3 sequence (whole entry): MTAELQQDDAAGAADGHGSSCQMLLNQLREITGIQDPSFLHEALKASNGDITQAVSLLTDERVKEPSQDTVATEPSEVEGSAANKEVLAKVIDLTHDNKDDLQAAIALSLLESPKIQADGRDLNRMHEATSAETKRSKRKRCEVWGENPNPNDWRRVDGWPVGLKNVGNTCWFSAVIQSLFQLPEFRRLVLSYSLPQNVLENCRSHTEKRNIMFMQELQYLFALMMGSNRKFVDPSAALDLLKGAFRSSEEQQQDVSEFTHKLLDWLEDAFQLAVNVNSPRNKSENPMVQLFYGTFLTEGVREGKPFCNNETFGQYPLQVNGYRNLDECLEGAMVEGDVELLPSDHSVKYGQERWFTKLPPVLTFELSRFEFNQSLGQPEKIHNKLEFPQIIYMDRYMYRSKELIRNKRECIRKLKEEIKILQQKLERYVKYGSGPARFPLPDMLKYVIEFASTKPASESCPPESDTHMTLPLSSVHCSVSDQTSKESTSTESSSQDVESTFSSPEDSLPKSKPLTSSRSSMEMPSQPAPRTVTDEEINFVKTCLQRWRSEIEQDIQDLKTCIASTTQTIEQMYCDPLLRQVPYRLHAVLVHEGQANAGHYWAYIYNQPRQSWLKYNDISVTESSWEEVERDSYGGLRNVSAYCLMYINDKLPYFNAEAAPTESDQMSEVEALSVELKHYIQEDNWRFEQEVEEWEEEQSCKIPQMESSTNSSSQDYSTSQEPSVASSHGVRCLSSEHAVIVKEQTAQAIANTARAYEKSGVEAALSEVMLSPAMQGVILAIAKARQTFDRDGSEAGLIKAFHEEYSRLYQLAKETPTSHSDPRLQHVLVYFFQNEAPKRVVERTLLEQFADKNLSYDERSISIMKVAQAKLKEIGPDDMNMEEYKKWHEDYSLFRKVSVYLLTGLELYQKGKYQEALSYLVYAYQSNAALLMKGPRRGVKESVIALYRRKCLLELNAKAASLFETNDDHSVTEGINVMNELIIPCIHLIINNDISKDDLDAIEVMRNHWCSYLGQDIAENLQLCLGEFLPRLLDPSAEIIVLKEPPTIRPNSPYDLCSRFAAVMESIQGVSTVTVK
The method, boiled down: as §1

Unmarked numbers belong to inactive results.

Sequence of USP24 (Q9UPU5 whole entry): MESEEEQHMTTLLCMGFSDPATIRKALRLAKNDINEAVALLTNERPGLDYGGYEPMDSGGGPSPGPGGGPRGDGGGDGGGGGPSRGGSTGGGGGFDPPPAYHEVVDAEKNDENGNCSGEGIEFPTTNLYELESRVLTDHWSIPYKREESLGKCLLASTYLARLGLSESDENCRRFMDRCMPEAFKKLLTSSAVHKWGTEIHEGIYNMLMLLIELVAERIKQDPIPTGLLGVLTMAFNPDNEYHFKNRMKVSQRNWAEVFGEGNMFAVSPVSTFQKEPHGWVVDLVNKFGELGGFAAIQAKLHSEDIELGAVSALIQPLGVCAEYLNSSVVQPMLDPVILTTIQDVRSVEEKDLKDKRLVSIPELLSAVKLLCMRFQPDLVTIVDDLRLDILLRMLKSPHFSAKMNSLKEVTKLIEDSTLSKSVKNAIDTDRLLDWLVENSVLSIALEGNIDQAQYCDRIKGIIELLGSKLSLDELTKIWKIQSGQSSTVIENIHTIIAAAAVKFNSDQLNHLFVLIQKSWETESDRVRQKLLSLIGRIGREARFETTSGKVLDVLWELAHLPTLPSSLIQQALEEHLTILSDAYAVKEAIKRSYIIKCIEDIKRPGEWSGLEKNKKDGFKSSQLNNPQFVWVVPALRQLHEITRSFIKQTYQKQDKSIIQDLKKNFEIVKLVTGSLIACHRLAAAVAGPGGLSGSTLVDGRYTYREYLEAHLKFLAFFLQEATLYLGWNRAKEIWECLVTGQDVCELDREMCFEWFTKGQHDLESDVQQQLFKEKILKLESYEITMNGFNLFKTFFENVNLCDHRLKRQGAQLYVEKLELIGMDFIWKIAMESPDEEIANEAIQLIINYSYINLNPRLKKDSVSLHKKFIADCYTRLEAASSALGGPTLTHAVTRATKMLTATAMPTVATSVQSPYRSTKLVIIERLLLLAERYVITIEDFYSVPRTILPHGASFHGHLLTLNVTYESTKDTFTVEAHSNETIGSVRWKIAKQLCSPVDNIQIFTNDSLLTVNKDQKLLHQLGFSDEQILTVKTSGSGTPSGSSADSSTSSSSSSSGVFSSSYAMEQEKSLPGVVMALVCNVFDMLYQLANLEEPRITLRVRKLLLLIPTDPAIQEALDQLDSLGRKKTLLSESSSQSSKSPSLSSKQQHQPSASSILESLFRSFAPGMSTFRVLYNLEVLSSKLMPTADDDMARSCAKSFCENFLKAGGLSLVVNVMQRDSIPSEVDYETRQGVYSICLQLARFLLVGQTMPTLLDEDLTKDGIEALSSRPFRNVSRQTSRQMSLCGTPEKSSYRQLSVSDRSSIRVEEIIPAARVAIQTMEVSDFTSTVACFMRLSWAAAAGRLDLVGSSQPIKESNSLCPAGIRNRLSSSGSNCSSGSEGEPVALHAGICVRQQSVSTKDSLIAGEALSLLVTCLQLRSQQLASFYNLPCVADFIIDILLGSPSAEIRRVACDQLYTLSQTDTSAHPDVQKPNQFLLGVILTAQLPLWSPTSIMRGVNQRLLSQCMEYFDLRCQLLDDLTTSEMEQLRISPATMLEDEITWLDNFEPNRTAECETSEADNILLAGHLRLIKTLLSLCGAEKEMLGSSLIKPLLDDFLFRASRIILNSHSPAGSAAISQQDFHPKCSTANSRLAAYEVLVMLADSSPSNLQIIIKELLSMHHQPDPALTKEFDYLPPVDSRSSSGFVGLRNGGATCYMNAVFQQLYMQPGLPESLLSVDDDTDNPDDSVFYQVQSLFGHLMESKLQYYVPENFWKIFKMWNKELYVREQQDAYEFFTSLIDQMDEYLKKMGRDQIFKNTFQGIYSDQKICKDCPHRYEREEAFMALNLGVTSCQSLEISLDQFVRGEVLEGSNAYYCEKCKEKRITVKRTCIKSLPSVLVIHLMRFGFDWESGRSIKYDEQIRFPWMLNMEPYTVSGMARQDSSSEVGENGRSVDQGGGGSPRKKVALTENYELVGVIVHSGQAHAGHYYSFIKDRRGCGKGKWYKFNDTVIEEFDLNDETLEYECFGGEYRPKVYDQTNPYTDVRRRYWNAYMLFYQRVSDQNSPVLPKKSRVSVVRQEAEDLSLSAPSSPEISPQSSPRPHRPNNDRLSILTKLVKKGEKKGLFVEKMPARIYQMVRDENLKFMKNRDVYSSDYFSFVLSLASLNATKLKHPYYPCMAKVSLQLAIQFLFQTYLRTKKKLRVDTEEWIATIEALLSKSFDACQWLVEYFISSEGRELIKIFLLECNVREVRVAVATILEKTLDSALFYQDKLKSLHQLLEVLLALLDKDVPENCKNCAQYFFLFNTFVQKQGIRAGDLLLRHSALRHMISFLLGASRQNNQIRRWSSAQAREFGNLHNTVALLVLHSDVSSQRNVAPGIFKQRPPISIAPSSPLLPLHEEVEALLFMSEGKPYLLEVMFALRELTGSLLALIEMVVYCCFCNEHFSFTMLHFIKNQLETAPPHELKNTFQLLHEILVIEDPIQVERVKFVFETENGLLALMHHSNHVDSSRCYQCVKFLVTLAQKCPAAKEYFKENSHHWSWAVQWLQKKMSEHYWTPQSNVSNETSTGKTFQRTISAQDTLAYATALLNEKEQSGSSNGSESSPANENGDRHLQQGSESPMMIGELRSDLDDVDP
Sequence of USP16 (Q9Y5T5 whole entry, looked up, the tested form may be a part): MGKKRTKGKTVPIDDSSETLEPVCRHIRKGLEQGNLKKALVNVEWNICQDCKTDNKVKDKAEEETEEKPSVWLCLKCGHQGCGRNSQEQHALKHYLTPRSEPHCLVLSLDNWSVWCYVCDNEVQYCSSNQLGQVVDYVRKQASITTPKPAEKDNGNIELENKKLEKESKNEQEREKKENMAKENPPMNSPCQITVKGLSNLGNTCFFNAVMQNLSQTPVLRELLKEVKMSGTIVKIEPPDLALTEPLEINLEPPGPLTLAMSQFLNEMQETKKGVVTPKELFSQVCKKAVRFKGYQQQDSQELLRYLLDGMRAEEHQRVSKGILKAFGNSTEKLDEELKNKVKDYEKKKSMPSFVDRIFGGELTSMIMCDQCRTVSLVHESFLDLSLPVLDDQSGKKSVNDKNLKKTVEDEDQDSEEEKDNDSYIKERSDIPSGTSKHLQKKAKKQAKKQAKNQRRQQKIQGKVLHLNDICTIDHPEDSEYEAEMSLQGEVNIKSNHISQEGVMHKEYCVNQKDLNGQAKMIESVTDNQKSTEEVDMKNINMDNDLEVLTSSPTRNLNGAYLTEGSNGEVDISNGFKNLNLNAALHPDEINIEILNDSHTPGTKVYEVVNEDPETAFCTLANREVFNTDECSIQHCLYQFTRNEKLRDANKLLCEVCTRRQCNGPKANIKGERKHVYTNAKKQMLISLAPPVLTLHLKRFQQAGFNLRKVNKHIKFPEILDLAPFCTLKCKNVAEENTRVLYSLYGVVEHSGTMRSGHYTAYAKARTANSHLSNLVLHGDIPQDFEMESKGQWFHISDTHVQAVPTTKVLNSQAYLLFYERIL

Consider `COc1ccc(-c2csc(NC(=O)CCl)n2)cc1`, for which the “log2 ratio of Biotin-Ahx-Ub-VS probe labelling” value is -0.287 in the experiment with USP16; -0.674 with USP19; -1.44 (active) with USP24; -0.591 with USP25; -0.741 with USP28.

The values are drawn from the supplement of paper PMC11732987, “Enantioselective OTUD7B fragment discovery through chemoproteomics screening and high-throughput optimisation” (Communications Chemistry, 2025).
